Experiment [1] can be described thus: NFkB reporter suppression in cystic fibrosis bronchial cells – cell-based, uHTS hits, panel, cytotoxicity readout, dose response (AID 624344). The following applies: CF bronchial epithelial cells, PAF-induced NFkB reporter inhibition, with PAF, run 1; at 79 µM (top of the series) unless noted.
Assay in experiment [2]: as above
The following applies: CF bronchial epithelial cells, PAF-induced NFkB reporter inhibition, with PAF, run 2; at 79 µM (top of the series) unless noted.

A word on the inhibition: it is the drop in the measured response relative to a control, in per cent. Turning to `O=C(N/N=C/c1ccccc1Cl)c1[nH]c2ccc(Br)cc2c1-c1ccccc1`, the values for the inhibition in experiment [1] and in experiment [2] were 105% and 109%, respectively.
Taken in the same sequence, the figures for `FC(F)Sc1ccc(NC(=S)NCC2CCCCC2)cc1` were 106% and 112%.
The like results for `c1csc(CNc2ncnc3ccc(-c4ccoc4)cc23)c1` were, in that order, 105% and 116%.
As for `CCC1(O)C(=O)OCc2c1cc1n(c2=O)Cc2cc3cc(O)ccc3nc2-1` (stereo not drawn), the inhibition amounted to 106% in experiment [1] and 88.8% in experiment [2].
Turning to `COc1ccc(NC(=O)Cn2ncn3nc(-c4ccc(OC)cc4)cc3c2=O)cc1`, the inhibition amounted to 102% in experiment [1] and 107% in experiment [2].
The like results for `CC(=O)Nc1ccc(-c2ccnc3c2CC(C(=O)NCc2ccccc2)O3)cc1` (stereo not drawn) were, in that order, -53.5% and -72.7%.
As for `C[C@H]1Cn2cnc(C(=O)Nc3cccc(Cl)c3)c2C(=O)N1`, the figures for the inhibition in experiment [1] and in experiment [2] were 105% and 104%, respectively.
The like results for `COc1ccccc1NS(=O)(=O)c1ccc(-c2cnc(C3CC3)o2)cc1` were, in that order, 82.8% and 97.8%.
The like results for `CCCCCCc1cc2cc(S(=O)(=O)c3ccc(F)cc3)c(=O)oc2cc1O` were, in that order, 103% and 87.3%.
As to `Cc1ccc(CCC(=O)Nc2ncc(Cc3cccc(Cl)c3Cl)s2)o1`, the results for the inhibition in experiment [1] and in experiment [2] were 101% and 112%, respectively.
Taken in the same sequence, the figures for `O=C(Nc1ccc(Cl)cc1)c1nc[nH]c1C(=O)NCCCCNC(=O)c1[nH]cnc1C(=O)Nc1ccc(Cl)cc1` were 98.8% and 105%.
Consider `CS(=O)(=O)c1ncc(Cl)c(C(=O)Nc2ccc(OC(F)F)cc2)n1`, for which the inhibition in experiment [1] amounted to 91.4%; in experiment [2] it was 90.1%.
On to `Oc1ccc(Nc2ncnc3scc(-c4ccccc4)c23)cc1`, for which the inhibition in experiment [1] worked out at 56%; in experiment [2], 41%.
On to `CCc1cc(SC#N)cc(C)c1NC(=O)CCl`, for which the inhibition in experiment [1] was found to be 107%; in experiment [2], 99.9%.
Take `Cc1ccc(C(=O)Nc2cccc(C(F)(F)F)c2)cc1NC(=O)c1ccno1`: the inhibition in experiment [1] amounted to 86.8%; in experiment [2], 111%.
The like results for `CCOC(=O)COc1ccc2ccccc2c1/C=C/[N+](=O)[O-]` were, in that order, 100% and 97.5%.
Turning to `CC(=O)Oc1c(Br)cc(N(C(C)=O)S(=O)(=O)c2ccccc2)c2ccccc12`, the inhibition in experiment [1] came to 72.3%; in experiment [2] it was 88.1%.
Turning to `C=CCOc1c(OC)cc(/C=N/Nc2cccc(C(=O)O)c2)c(Br)c1Br`, the inhibition in experiment [1] was found to be 103%; in experiment [2] it was 105%.
Taken in the same sequence, the figures for `CC1CCCCN1c1ncnc(N)c1[N+](=O)[O-]` (stereo not drawn) were 113% and 103%.
Taken in the same sequence, the figures for `CC(C)(CO)CNc1ccn2nccc2n1` were 114% and 99.8%.
The like results for `Cc1ccc(CNc2ncnc3ccc(-c4ccc(CO)o4)cc23)o1` were, in that order, 101% and 99.1%.
`O=C(COC(=O)c1ccc2[nH]c3c(c2c1)CCCC3)Nc1ccccc1Cl`: the inhibition in experiment [1] came out at 65.7%; in experiment [2] it was 69.7%.
The like results for `COc1ccc(OC)c(C2CC(=O)c3c([nH]c(C(=O)OC(C)C)c3C)C2)c1` (stereo not drawn) were, in that order, 51.7% and 64.2%.
Turning to `Cc1ccnc(Nc2nc(-c3sc(C)nc3C)cs2)c1`, the results for the inhibition in experiment [1] and in experiment [2] were 107% and 104%, respectively.
The like results for `NC1(C(=O)O)CSSC1` were, in that order, 112% and 103%.
Consider `Cc1ccc(-c2cc(C(=O)N/N=C/c3c(C)nn(-c4ccccc4)c3C)[nH]n2)cc1`, for which the inhibition in experiment [1] turned out to be 62.7%; in experiment [2], 88.3%.
In the case of `O=C(NCc1cccnc1)/C(=C\c1ccc(-c2cccc(Cl)c2)o1)S(=O)(=O)c1ccccc1`, the inhibition amounted to 101% in experiment [1] and 99.2% in experiment [2].
Taken in the same sequence, the figures for `CC(=O)Oc1ccccc1C(=O)Oc1ccc(/C=N/n2cnnc2)cc1` were 106% and 105%.
With `NC(c1csc(NC(=O)Nc2cccc(Cl)c2)n1)c1ccccc1Cl` (stereo not drawn), the values for the inhibition in experiment [1] and in experiment [2] were 96.3% and 101%, respectively.
For `N#Cc1ccsc1NC(=O)c1ccc(Cl)c([N+](=O)[O-])c1`, the values for the inhibition in experiment [1] and in experiment [2] were 74% and 101%, respectively.
`O=C(NCCCSc1ccccc1)c1cc(Br)ccc1O`: the inhibition in experiment [1] stood at 110%; in experiment [2], 103%.
`Cc1ccc(S(=O)(=O)Nc2nc3ccccc3nc2Nc2cccc(S(=O)(=O)N3CCCC3)c2)cc1`: the inhibition in experiment [1] was 94.9%; in experiment [2], 103%.
The like results for `Cc1ccc(N(C)C(=O)c2cc(S(=O)(=O)N3CCCCC3)c[nH]2)cc1` were, in that order, 93.5% and 79%.
The like results for `C=CC[C@@H](CC(=O)N[C@H](CO)Cc1ccccc1)C(=O)NC[C@H](OC(=O)[C@@H](CC=C)Cc1ccc(F)cc1)c1ccccc1` were, in that order, 101% and 108%.
The like results for `CN(c1ncnc(N)c1[N+](=O)[O-])C1CCCCC1` were, in that order, 115% and 102%.
`CCOc1ccccc1N1CCN(C(=O)c2cc(-c3cc(OC)ccc3OC)nc3ccccc23)CC1`: the inhibition in experiment [1] was found to be 107%; in experiment [2] it was 104%.
Taken in the same sequence, the figures for `CC(=O)Oc1ccc(N(C(C)=O)S(=O)(=O)c2cccs2)c2ccccc12` were 92.7% and 62.6%.
`Cc1ccccc1C(=O)N1CCN(c2ccc(NC(=O)CSc3ccc(Cl)cc3)cc2)CC1`: the inhibition was determined as 77.6% in experiment [1] and 71.9% in experiment [2].
`Cc1ccc2nc(SCC(=O)Nc3cc(C(F)(F)F)ccc3N3CCOCC3)[nH]c2c1`: the inhibition in experiment [1] worked out at 81.3%; in experiment [2], 48.5%.
`CCC(=O)c1ccc(O)c(CC=C(C)C)c1`: the inhibition in experiment [1] is 114%; in experiment [2], 97.8%.
The like results for `O=C(c1cncc(Br)c1)N1CCc2ccccc2C1` were, in that order, 92.5% and 80.2%.
Taken in the same sequence, the figures for `CCOC(=O)Cc1nnc2c(Nc3ccc(Cl)cc3)nc3nonc3n12` were 110% and 101%.
The like results for `COc1cccc(NC(=O)Nc2nnc(CC(=O)Nc3ccccc3)s2)c1` were, in that order, 90.4% and 85.1%.
In the case of `CCCn1c(-c2nonc2N)nc2ccccc21`, the results for the inhibition in experiment [1] and in experiment [2] were 99.6% and 95.5%, respectively.

Values taken from PubChem BioAssay.
